In PubChem BioAssay (NCATS):
Several values for one entry are separate records, joined by “and”; a condition that tells them apart may be missing. Equal entries are not always repeated. Inconclusive results are not listed. Where a call stands in place of a potency, no number is given. Values without a mark were called inactive. Activity calls are given as the source filed them. Calls come from the whole dose curve; as a rule, active = well fitted inhibition curve with a large enough effect; inconclusive = small, poorly fitted or top-dose-only effect; inactive = flat fitted curve, though single readings scatter.

Tests used:
CRL-7250 = normal cell line; assay: Cytotoxic Profiling of Annotated Libraries Using Quantitative High-Throughput Screening (AID 1296008); conditions: Five cell lines viability, CellTiter-Glo ATP luminescence, 48-72 h; max response: active compounds read low; note: potency is the fitted concentration of half-maximal effect
Summary of the method: (§1)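 Compounds were pin-transferred onto cells and incubated 48 or 72 hr at 37 degree Celsius, 95% humidity. CellTiter-Glo was added, plates sat 10 min at room temperature, then ATP-coupled luminescence was imaged as the viability read-out.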

HEK293 = assay: as above; conditions: Five cell lines viability, CellTiter-Glo ATP luminescence, 48-72 h; max response: active compounds read low
Summary of the method: as §1

HaCat = assay: as above; conditions: Five cell lines viability, CellTiter-Glo ATP luminescence, 48-72 h; max response: active compounds read low
Summary of the method: as §1

KB-3-1 = assay: as above; conditions: Five cell lines viability, CellTiter-Glo ATP luminescence, 48-72 h; max response: active compounds read low
Summary of the method: as §1

NIH3T3 = assay: as above; conditions: Five cell lines viability, CellTiter-Glo ATP luminescence, 48-72 h; max response: active compounds read low
Summary of the method: as §1

MCC-13 = assay: qHTS assay to identify novel small-molecules to repurpose for Merkel cell carcinoma treatment (AID 1296009); conditions: MCC and control cell lines, CellTiter-Glo viability, 72 h; series mostly up to 46 µM
Summary of the method: (§2)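 Viability readout: ATP luminescence (CellTiter-Glo) after 72 hr drug exposure at 37 degree celsius. Dose-response format was 8 points for NPC and 11 points for MIPE; data normalized to in-plate controls.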

MCC-26 = assay: as above; conditions: MCC and control cell lines, CellTiter-Glo viability, 72 h; series mostly up to 46 µM
Summary of the method: as §2

P93_24 = assay: qHTS profiling for inhibitors of Plasmodium falciparum proliferation (AID 504749); conditions: P. falciparum in erythrocytes, SYBR Green DNA, 72 h; series mostly up to 28.7 µM
Summary of the method: (§3)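 Quantitative HTS: compounds pinned into medium, infected erythrocytes added (0.3% parasitemia, 2.5% hematocrit), 72 h culture at 37 C under 5% CO2. Saponin/Triton lysis with SYBR Green I, overnight RT, then fluorescence read.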

P94_40 = assay: as above; conditions: P. falciparum in erythrocytes, SYBR Green DNA, 72 h; series mostly up to 28.7 µM
Summary of the method: as §3

PAD = assay: as above; conditions: P. falciparum in erythrocytes, SYBR Green DNA, 72 h; series mostly up to 28.7 µM
Summary of the method: as §3

PC15 = assay: as above; conditions: P. falciparum in erythrocytes, SYBR Green DNA, 72 h; series mostly up to 28.7 µM
Summary of the method: as §3

PC26 = assay: as above; conditions: P. falciparum in erythrocytes, SYBR Green DNA, 72 h; series mostly up to 28.7 µM
Summary of the method: as §3

PC49 = assay: as above; conditions: P. falciparum in erythrocytes, SYBR Green DNA, 72 h; series mostly up to 28.7 µM
Summary of the method: as §3

SC27B = assay: as above; conditions: P. falciparum in erythrocytes, SYBR Green DNA, 72 h; series mostly up to 28.7 µM
Summary of the method: as §3

TAB109 = assay: as above; conditions: P. falciparum in erythrocytes, SYBR Green DNA, 72 h; series mostly up to 28.7 µM
Summary of the method: as §3

TAB113 = assay: as above; conditions: P. falciparum in erythrocytes, SYBR Green DNA, 72 h; series mostly up to 28.7 µM
Summary of the method: as §3

TAB165 = assay: as above; conditions: P. falciparum in erythrocytes, SYBR Green DNA, 72 h; series mostly up to 28.7 µM
Summary of the method: as §3

W2 = assay: as above; conditions: P. falciparum in erythrocytes, SYBR Green DNA, 72 h; series mostly up to 28.7 µM
Summary of the method: as §3

HEK293T = assay: qHTS assay to identify novel small-molecules to repurpose for Merkel cell carcinoma treatment (AID 1296009); conditions: MCC and control cell lines, CellTiter-Glo viability, 72 h; at 44.8 µM (top of the series)
Summary of the method: as §2
Note: nearly all actives have a fitted effect of over 60% in size.

## CC(C)(Cc1ccc2ccccc2c1)NC[C@@H](O)COc1cccc(Cl)c1C#N
CRL-7250
  outcome: inactive
HEK293
  max response: -1.92%
HaCat
  max response: -22.6%
KB-3-1
  max response: 2.48%
NIH3T3
  max response: -24.7%
MCC-13
  Potency: inactive
MCC-26
  Potency: inactive

## CC(C)NCC(O)COc1cccc2[nH]ccc12 (stereo not drawn)
CRL-7250
  max response: -21.3% and 3.12%
HEK293
  max response: -23%
HaCat
  max response: -22.9% and 1.98%
KB-3-1
  max response: 13.5% and 2.02%
NIH3T3
  max response: -7.28% and 1.44%
MCC-13
  Potency: inactive
MCC-26
  Potency: inactive

## CC(=O)N[C@@H](CS)C(=O)O
P93_24
  outcome: inactive
P94_40
  Potency: inactive
PAD
  outcome: inactive
PC15
  outcome: inactive
PC26
  Potency: inactive
PC49
  outcome: inactive
SC27B
  Potency: inactive
TAB109
  outcome: inactive
TAB113
  Potency: inactive
TAB165
  Potency: inactive
W2
  Potency: inactive
CRL-7250
  max response: -25.8%
HEK293
  outcome: inactive
HaCat
  max response: -16.4%
KB-3-1
  max response: 0.129%
NIH3T3
  outcome: inactive
HEK293T
  outcome: inactive
MCC-13
  Potency: inactive
MCC-26
  Potency: inactive

## O=C(O)C(O)Cc1ccc(O)c(O)c1 (stereo not drawn)
CRL-7250
  max response: -24.8%
HEK293
  outcome: inactive
HaCat
  max response: -1.88%
KB-3-1
  max response: 5.06%
NIH3T3
  max response: -0.893%
HEK293T
  outcome: inactive
MCC-13
  Potency: inactive
MCC-26
  Potency: inactive

## O=c1cc(CN2CCOCC2)occ1OCCCCCSc1ccnc2cc(C(F)(F)F)ccc12
CRL-7250
  Potency: 11.8 µM (active) and 9.2 µM (active)
HEK293
  Potency: 8.33 µM (active) and 4.11 µM (active)
HaCat
  max response: -9.94%
KB-3-1
  max response: -24.2%
NIH3T3
  max response: 0.796%
MCC-13
  Potency: inactive
MCC-26
  Potency: inactive

## O=C1NC(=O)C(c2ccccc2)(c2ccccc2)N1
P93_24
  outcome: inactive
P94_40
  Potency: inactive
PAD
  outcome: inactive
PC15
  outcome: inactive
PC26
  Potency: inactive
PC49
  outcome: inactive
SC27B
  Potency: inactive
TAB109
  outcome: inactive
TAB113
  Potency: inactive
TAB165
  Potency: inactive
W2
  Potency: inactive
CRL-7250
  outcome: inactive
HEK293
  max response: -11.5%
HaCat
  max response: -5.29%
KB-3-1
  max response: 7.95%
NIH3T3
  max response: -3.65%
MCC-13
  Potency: inactive
MCC-26
  Potency: inactive

## O=C(Nc1cc(Cl)cc2c1[nH]c1cnccc12)c1cccnc1
CRL-7250
  max response: -0.841%
HEK293
  max response: 3.08%
HaCat
  max response: -0.0712%
KB-3-1
  max response: -1.81%
NIH3T3
  max response: 2.41%
MCC-13
  Potency: inactive
MCC-26
  Potency: inactive
